About 83,000 compounds went through this panel and 20% of them were active in at least one assay; those are over-represented in the sample as a whole.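 Cell lines were cultured in 96-well plates, exposed to a single compound concentration, and assessed for percent growth 48 hours later.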 Unmarked numbers belong to inactive results. Active and inactive are the calls of the source. The calls were made as follows: active = growth percent below 10; inactive = the rest.

For 15 molecules, growth results are on record in PubChem BioAssay (NCI).

Among the test systems are T-47D breast; BT-549 breast; MDA-MB-435 melanoma; SW-620 colon; MCF7 breast; HCT-116 colon; HCC-2998 colon; KM12 colon.
Holding throughout (test): NCI-60 one-dose screen, 48 h (100 = growth as untreated, 0 = no growth, -100 = all killed)
Holding throughout (conditions): 10 µM unless noted

Consider `CCN(CC)CCN1CNC(=S)NC1`, for which the growth in the experiment on T-47D breast was 94.5%; with BT-549 breast, 102%; in the experiment with MDA-MB-435 melanoma, 109%; in the experiment on SW-620 colon, 107%; in the experiment on MCF7 breast, 98.4%; in the experiment on HCT-116 colon, 103%. In addition, the values for the growth with HCC-2998 colon and in the experiment with KM12 colon were 109% and 98.7%, respectively.

As to `O=S(=O)(c1ccc(NC(=S)NCc2cccnc2)cc1)N1CCCCC1`, the growth is 32.9% with T-47D breast; 73.4% in the experiment with BT-549 breast; 36.2% in the experiment on MDA-MB-435 melanoma; 32.7% in the experiment on SW-620 colon; 54.7% in the experiment with MCF7 breast; 26.2% in the experiment with HCT-116 colon. Moreover, the results for the growth with HCC-2998 colon and in the experiment on KM12 colon were 71.6% and 51.7%, respectively.

Take `CC(C)Sc1ncnc2nc[nH]c12`: the growth in the experiment with T-47D breast was 100%; with BT-549 breast, 121%; in the experiment on MDA-MB-435 melanoma, 97.4%; with SW-620 colon, 108%; in the experiment with MCF7 breast it was 98.1%; in the experiment with HCT-116 colon it was 103%. Moreover, the growth is 108% with HCC-2998 colon and 128% with KM12 colon.

Regarding `OCCNc1ccccc1`, the growth with T-47D breast is 98.7%; with BT-549 breast, 97.4%; with MDA-MB-435 melanoma, 107%; with SW-620 colon, 108%; with MCF7 breast, 97.1%; with HCT-116 colon it was 89.9%. In addition, the growth in the experiment with HCC-2998 colon was 105%; with KM12 colon, 101%.

For the molecule `OCc1cccnc1`, the growth is 106% with T-47D breast; 106% in the experiment with BT-549 breast; 97.2% in the experiment on MDA-MB-435 melanoma; 102% in the experiment on SW-620 colon; 94% in the experiment on MCF7 breast; 107% in the experiment with HCT-116 colon. Besides, the growth in the experiment on HCC-2998 colon is 107%; with KM12 colon it was 105%.

Turning to `CC(=O)c1cccc(O)c1`, the growth in the experiment on T-47D breast was 103%; in the experiment on BT-549 breast it was 113%; with MDA-MB-435 melanoma, 107%; in the experiment on SW-620 colon, 101%; in the experiment on MCF7 breast, 94.3%; in the experiment on HCT-116 colon, 99.9%. Besides, the growth is 110% in the experiment on HCC-2998 colon and 103% in the experiment on KM12 colon.

Take `CCOc1ccc(C(=O)NCC(C)C)cc1`: the growth was 89.1% with T-47D breast; 98.3% in the experiment with BT-549 breast; 96.8% in the experiment with MDA-MB-435 melanoma; 91.7% in the experiment on SW-620 colon; 93.5% in the experiment with MCF7 breast; 101% in the experiment on HCT-116 colon. The growth in the experiment with HCC-2998 colon is 114%; in the experiment on KM12 colon, 101%.

Consider `Cc1cc2nc(C)c(C)nc2cc1C`, for which the growth in the experiment on T-47D breast is 99.5%; in the experiment on BT-549 breast, 100%; in the experiment on MDA-MB-435 melanoma, 105%; in the experiment on SW-620 colon, 111%; in the experiment on MCF7 breast, 90.7%; in the experiment with HCT-116 colon, 112%. Besides, the growth was 110% in the experiment on HCC-2998 colon and 108% with KM12 colon.

As for `c1ccc(Oc2c3ccccc3nc3ccccc23)cc1`, the growth is 56.2% in the experiment with T-47D breast; 25.2% in the experiment on BT-549 breast; -5.48% (active) in the experiment on MDA-MB-435 melanoma; 19.2% in the experiment on SW-620 colon; 14.2% with MCF7 breast; -25.7% (active) in the experiment on HCT-116 colon. For the same molecule, the growth in the experiment on HCC-2998 colon was 20.9%; in the experiment with KM12 colon it was 0.624% (active).

With `OC1Cc2ccccc2C1`, the growth was 102% in the experiment with T-47D breast; 97.4% in the experiment on BT-549 breast; 102% in the experiment on MDA-MB-435 melanoma; 96.7% in the experiment with SW-620 colon; 86.2% in the experiment with MCF7 breast; 97.9% in the experiment with HCT-116 colon. Further, the growth in the experiment with HCC-2998 colon was 94.8%; with KM12 colon, 98.5%.

On to `O=C1CSc2ccccc2N1`, for which the growth with T-47D breast was 107%; in the experiment on BT-549 breast, 117%; in the experiment with MDA-MB-435 melanoma, 108%; in the experiment with SW-620 colon, 99.2%; in the experiment on MCF7 breast, 98.5%; with HCT-116 colon, 111%. The growth with HCC-2998 colon was 99.6%; in the experiment on KM12 colon, 109%.

Regarding `Cc1ccc(NC(=S)N2CCOCC2)cc1C`, the growth in the experiment on T-47D breast is 92.1%; in the experiment with BT-549 breast, 102%; in the experiment with MDA-MB-435 melanoma it was 83.2%; in the experiment with SW-620 colon, 109%; in the experiment on MCF7 breast it was 104%; in the experiment on HCT-116 colon, 89.5%. The growth in the experiment with HCC-2998 colon is 109%; in the experiment with KM12 colon, 101%.

Turning to `COC1(OC)C2(Cl)C(Cl)=C(Cl)C1(Cl)C1COCC12` (stereo not given), the growth in the experiment on T-47D breast was 96.2%; with BT-549 breast, 105%; in the experiment on MDA-MB-435 melanoma it was 99%; with SW-620 colon, 85.8%; in the experiment on MCF7 breast, 101%; in the experiment on HCT-116 colon, 91.5%. Further, the growth was 105% in the experiment on HCC-2998 colon and 111% in the experiment on KM12 colon.

In the case of `COc1cc(N)c2ncccc2c1Cl`, the growth was 101% in the experiment with T-47D breast; 87.5% in the experiment on BT-549 breast; 111% in the experiment with MDA-MB-435 melanoma; 109% in the experiment on SW-620 colon; 104% in the experiment on MCF7 breast; 95.3% with HCT-116 colon. Besides, the growth in the experiment on HCC-2998 colon is 106%; in the experiment with KM12 colon, 117%.

Regarding `CC(=O)NNC(=S)/N=C\C(C(=O)c1ccccc1)=C(/O)c1ccccc1`, the growth with T-47D breast was 87.8%; in the experiment with BT-549 breast, 92.7%; in the experiment on MDA-MB-435 melanoma, 109%; in the experiment with SW-620 colon, 110%; in the experiment with MCF7 breast, 93.6%; in the experiment with HCT-116 colon, 96.5%. Besides, the growth was 102% in the experiment on HCC-2998 colon and 99.4% in the experiment on KM12 colon.
